Drawing on PubChem BioAssay (NCI), this text covers growth for 40 molecules.

This is part of a sample that, as a whole, favours compounds with a hit. Of some 83,000 tested, about 20% had one in any assay.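 Interpretation: 100, growth as untreated; towards 0, rising growth inhibition; 0, no net growth; 0 to -100, cell death. Compounds scoring below 10 were considered active.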 The source made the active and inactive calls.

In the experiment the test system is NCI-H322M lung. The experiment in a line: NCI-60 one-dose screen, 48 h (100 = growth as untreated, 0 = no growth, -100 = all killed). The conditions noted are these: 10 µM unless noted. As to the method: Growth inhibition of the NCI-H322M human Non-Small Cell Lung tumor cell line is measured as a screen for anti-cancer activity. Cells are grown in 96 well plates and exposed to the test compound for 48 hours. Compounds are tested at a single concentration, which is 10^-5 M for most compounds. The reported endpoint is percent growth (GI% or GIPRCNT), where numbers from 0 - 100% represent growth inhibition, and numbers from -100% - 0 represent cell death. For example, a value of 40 represents 60% growth inhibition. A value of 0 means no net growth occurred over the course of the experiment. A value of -40 indicates 40% of cells at the beginning of the experiment died by the end of the experiment. A value of -100 means all cells are dead at the end of the experiment.
NCI-60 Human Tumor Cell Lines Screen was performed using the standard one-dose NCI protocol, which is described in more detail at https://dtp.cancer.gov/discovery_development/nci-60/default.htm.
Compounds with GIPRCNT values below 10 were considered active. Activity score was based on GIPRCNT using the following formula: […]
Score is 0 for GIPRCNT values of 100 or above, 50 for GIPRCNT values of 0, and 100 for GIPRCNT values of -100.
On to `COc1cc2nc(N3CCC[C@H](NC4=CC(=O)c5ccccc5C4=O)C3)nc(N)c2cc1OC`, for which the growth was -72.2% (active).

With `O=C1CC(c2ccsc2)c2snc(-c3ccc(Cl)cc3)c2N1` (stereo not given), the growth was 55.7% (inactive).

As to `O=S(=O)(/N=C1C=C/C(=N\S(=O)(=O)c2ccccc2)c2ccccc2\1)c1ccccc1`, the growth was 107% (inactive).

On to `O=C1CCC(N2C(=O)c3cccc(NCCOCCOCCNC(=O)c4cc5c(o4)C(=O)c4ccccc4C5=O)c3C2=O)C(=O)N1` (stereo not given), for which the growth is -76.6% (active).

Consider `COC(=O)c1ccc(C(=O)Nc2ccccc2N)cc1`, for which the growth was 66.5% (inactive).

`CCC12CCC3c4ccc(O)cc4CCC3C1CC(O)C2O` (stereo not given): the growth was 102% (inactive).

Regarding `CNc1ccc(Br)cc1-c1n[nH]c(=O)[nH]c1=O`, the growth is 115% (inactive).

On to `COc1cccc(C2CC(=O)Nc3cc4c(cc32)CCC4)c1OC` (stereo not given), for which the growth is 68% (inactive).

In the case of `O=c1c2cc(F)ccc2oc2c(NCCNCCO)nc3ccccc3c12`, the growth is 36.1% (inactive).

In the case of `CCCCCCCCCCCCCCCC[N+]1(C)CCOCC1`, the growth is 37.1% (inactive).

Consider `Nc1cc2[nH]c(=O)c3ccccc3c2cc1Br`, for which the growth is 86% (inactive).

For `Cc1ccc(S(=O)(=O)N2C/C(=C\c3cc(F)cc(F)c3)C(=O)/C(=C/c3cc(F)cc(F)c3)C2)cc1`, the growth was 27% (inactive).

In the case of `CCC(=O)Nc1nnc(Cc2ccc(OC)c(OC)c2)s1`, the growth is 24.9% (inactive).

For `COc1ccc(-c2nc(Nc3ccc(F)cc3)nc(Nc3ccc4c(c3)nc(C)n4Cc3ccccc3)n2)cc1`, the growth is 82.4% (inactive).

For the molecule `N#Cc1c(-c2cccc(F)c2)cc(-c2ccc(Br)s2)[nH]c1=O`, the growth was 87.9% (inactive).

Take `COC(=O)c1c2c(c(C)[n+]([O-])c1C)C(=O)C=C(NCc1cccc(OC)c1)C2=O`: the growth was -19.6% (active).

Regarding `COc1cccc(OC)c1OC(=O)c1ccccc1`, the growth is 109% (inactive).

Turning to `CN1CCN(c2ccc3nc(-c4ccc5nc(-c6ccc(C(F)(F)F)cc6)[nH]c5c4)[nH]c3c2)CC1`, the growth was 80.1% (inactive).

For `CCCCCn1c(=N)n(CC(O)COc2cccc(C)c2)c2ccccc21` (stereo not given), the growth was 14% (inactive).

Regarding `OB(O)c1ccccc1`, the growth was 111% (inactive).

With `O=C1c2ccccc2C(=O)c2c(Nc3ccc(CCO)cc3)ccc(O)c21`, the growth is 68.5% (inactive).

For `O=C1OCC2=C1C(c1ccc3c(c1)OCO3)CC(=O)N2c1cccc(Cl)c1` (stereo not given), the growth is 94.1% (inactive).

`O=C1CCC(N2Cc3c(C#CCCCNC(=O)c4cc5c(o4)C(=O)c4ccccc4C5=O)cccc3C2=O)C(=O)N1` (stereo not given): the growth is -88.2% (active).

As for `COc1ccc(/C=C2\SC(=O)N(CN3CCN(c4cc5c(cc4F)c(=O)c(C(=O)O)cn5C4CC4)CC3)C2=O)cc1`, the growth was 112% (inactive).

Regarding `c1ccc(-c2n(Cc3ccc4ccccc4n3)c3ccccc3[n+]2Cc2ccc3ccccc3n2)cc1`, the growth was 14.3% (inactive).

Consider `NC(=O)c1cc(I)ccc1NC(=O)COc1ccc(Cl)cc1Cl`, for which the growth is 98.5% (inactive).

As for `CCCCNNC(=O)c1ccc(Br)cc1`, the growth was 59.3% (inactive).

In the case of `CN(C)c1ccc(/C=C(\C#N)c2cc3ccccc3n2C)cc1`, the growth is 49.7% (inactive).

On to `O=C1CN2CCC1C/C2=C\c1ccnc2c(Cl)cccc12` (stereo not given), for which the growth was 102% (inactive).

Regarding `CCOC(=O)n1cc(C2=C(c3cn(C)c4ccccc34)COC2=O)c2ccccc21`, the growth was 47.4% (inactive).

As for `COc1ccc(-c2[nH]ncc2Nc2cc(OC)c(OC)c(OC)c2)cc1`, the growth is 48.7% (inactive).

Take `Cc1nc2cc(Nc3nc(Nc4ccc(F)cc4)nc(N4CCCC4)n3)ccc2n1Cc1ccccc1`: the growth is 21.4% (inactive).

`CC1=CN2C(=NC3=C(CCCC/C3=C\c3ccccc3)C2c2ccccc2)S1` (stereo not given): the growth was 101% (inactive).

Turning to `Clc1ccc(C2=NN(c3ccccc3)[C@H](c3cn(-c4ccccc4)nc3-c3ccccc3)C2)cc1`, the growth is 101% (inactive).

For `Fc1c[c-]c(-c2ccccn2)c(F)c1.Fc1c[c-]c(-c2ccccn2)c(F)c1.[Cl][Pt+].[Cl][Pt+].c1ccc([PH+](C[PH+](c2ccccc2)c2ccccc2)c2ccccc2)cc1`, the growth was 66.6% (inactive).

With `O=C1Nc2ccc(Cl)cc2/C1=N/N=C(c1ccccc1)c1ccccc1`, the growth was 98.1% (inactive).

Regarding `CCOC(=O)c1sc(NC(=O)CN2CCC(Cc3ccccc3)CC2)nc1C`, the growth is 90.4% (inactive).

`COc1ccc(NC(=O)COc2ccccc2)c(C(N)=O)c1`: the growth was 59.3% (inactive).

In the case of `Nc1nc2c(s1)CCc1c-2c(Br)n(Cc2ccccc2)c1Br`, the growth is 99.8% (inactive).

With `COc1ccc(/C=N/OCC(O)CN2CCC(O)CC2)cc1OC1CCCC1` (stereo not given), the growth was 108% (inactive).
